NPR2 activator: human GC-B receptor activators, primary screen, HEK293 GC-B cells, cGMP TR-FRET, EC30 CNP. actives 0.11% (n = 370,000). activation, % at 10 µM. Atrial natriuretic peptide receptor 2 (Homo sapiens), P20594. 0% at EC30 CNP, 100% saturating CNP. AID 1920062, 2024;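 active = activation at 10 µM reaching about 35% in either raw or pattern-adjusted values, limit read from the data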
ALR inh: inhibitors of human ALR sulfhydryl oxidase, primary screen, biochemical, H2O2 detection, HRP-luminol luminescence, single point | purified ALR, DTT oxidation | actives 3.8% (n = 290,000) | FAD-linked sulfhydryl oxidase ALR (Homo sapiens), P55789 | inhibition, % (concentration not given with the values);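 active = mean replicate inhibition above about 79%, with every replicate also reaching it, limit read from the data; inconclusive = only one of the two criteria met; inactive = mean below limit and not every replicate reaching it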
Target sequence (P55789 whole entry, looked up): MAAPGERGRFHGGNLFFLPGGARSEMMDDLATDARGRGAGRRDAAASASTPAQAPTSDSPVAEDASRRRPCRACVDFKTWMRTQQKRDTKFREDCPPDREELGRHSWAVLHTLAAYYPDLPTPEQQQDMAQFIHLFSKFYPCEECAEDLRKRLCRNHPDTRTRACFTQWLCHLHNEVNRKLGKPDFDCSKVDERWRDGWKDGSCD
NPR1 activator: GC-A stimulated cGMP production enhancers – HEK293 GC-A cells, cGMP TR-FRET, EC30 ANP, primary screen. Atrial natriuretic peptide receptor 1 (Homo sapiens), P16066. 0% at EC30 ANP, 100% saturating ANP. activation, % at 10 µM. actives 0.14% (n = 370,000). AID 1671463, 2021; in the data active = activation above about 40%
HDAC3 inh: HDAC3 deacetylase inhibitors, primary screen, biochemical, fluorescence, cell-free homogeneous. inhibition, % at 8.3 µM. recombinant HDAC3, fluorogenic peptide/trypsin coupled. Histone deacetylase 3 (Homo sapiens), O15379. AID 2718, 2010. actives 0.15% (n = 320,000); in the data active = inhibition above about 26%, passing the limit was not always enough; inconclusive = no clear call, values can overlap the other calls
Numbers without * were called inactive; ? = inconclusive; · = not tested or not shown. The entries come from a sample that favours hits as a whole.

SMILES	NPR2 activator	ALR inh	NPR1 activator	HDAC3 inh
CC1(C(=O)NS(=O)(=O)c2ccc(Cl)cc2)CCN1C(=O)CCc1ccccc1 (centres undefined)	6.5	·	0.7	·
COc1ccc(C(=O)/C=C/c2ccsc2)cc1CSCC(=O)O	-6.3	98.8*	-4.8	8.2
COc1cc(/C=C/C(=O)O)cc(S(=O)(=O)NNC(=O)c2ccc3c(c2)OCO3)c1OC	1.4	89.9*	2.6	-2.9
CN(NC1CC(=O)N(c2ccccc2)C1=O)c1ccccc1 (centres undefined)	-1.5	97.3*	-0.4	1.2
CCn1c(CN2CCCCCC2=O)nnc1SCc1cnc(-c2ccccc2)s1	0.2	98.6*	4.0	4.8
O=C(c1csc2c1CCCC2)n1cccn1	2.6	-6.5	1.7	78.8*
CN(C)c1ccc(NC(=O)CCN2C(=O)c3cccc([N+](=O)[O-])c3C2=O)cc1	-2.5	99.7*	-10.0	-7.6
Cn1cc(S(=O)(=O)N2CCCC2)cc1C(=O)NCc1ccccc1Cl	2.3	-5.0	-1.1	2.8
O=C(Nc1cccs1)Nc1c(F)cc(F)cc1Br	6.7	96.0*	-1.5	-6.1
Cc1ccc(-c2ccc(CCC(=O)O)n2-c2ccc(O)cc2)cc1	-1.2	87.2*	1.3	7.2
Cc1oc(-c2ccccc2F)nc1CS(=O)(=O)CC(=O)NCCCN1CCN(C)CC1	1.5	-0.8	2.6	-2.6
Cc1ccc(NC(=S)NCCCN2CCOCC2)cc1	-5.1	39.1	-0.9	0.6
O=[N+]([O-])c1ccccc1S(=O)(=O)n1cnc2ccccc21	3.9	94.9*	-3.7	1.5
Cc1cccc(C(=O)Oc2csc(=S)n2C(=O)c2cccc(C)c2)c1	-4.9	6.0	0.1	21.8
CC(C)(C)C1CCc2c(sc(NC(=O)C3CC=CCC3C(=O)O)c2C#N)C1 (centres undefined)	1.9	96.9*	2.3	8.8
CSc1ccc2c(c1)N(CCC1CCCCN1C)c1ccccc1S2 (centres undefined)	-20.0	99.0*	-37.5	2.9
COc1cccc(N2CCN(c3ccc4nnc(CCC(=O)Nc5ncccc5C)n4n3)CC2)c1	-1.6	99.2*	-0.1	-2.2
COc1cccc(C2c3[nH]c4ccccc4c3C[C@H]3C(=O)N(c4ccccc4C(=O)N4CCCC4C(=O)O)C(=O)N23)c1 (some centres undefined)	6.1	97.2*	3.6	-2.4
COc1ccc(-c2nc(=S)[nH][nH]2)cc1	-0.9	99.5*	-0.1	-1.4
Nc1nnc(SCC(=O)N2CCN(c3ccccc3)CC2)s1	0.0	98.8*	1.2	-5.1
Cc1ccc(-n2nnc3c(=O)oc4ccccc4c32)cc1	38.9*	-4.7	-2.8	-3.3
CCCCNc1cc(NC(C)=O)cc2cc(OC)c(OC)cc12	-4.6	98.9*	-9.5	-1.6
O=C(CSc1nnc(CNC(=O)c2cccs2)o1)Nc1cccc(Cl)c1	3.5	97.9*	0.9	-12.4
COc1ccc(NC(=O)CSc2c3c(nc4ccccc24)CCCC3)c(OC)c1	-4.7	99.6*	-10.2	-4.8
Cn1c(SCC(=O)Nc2cccc(S(=O)(=O)NC3=NCCCCC3)c2)nnc1-c1ccncc1	-0.2	-0.4	0.6	4.4
SMILES	NPR2 activator	ALR inh	NPR1 activator	HDAC3 inh
CCc1nc(SCC(=O)c2ccc3c(c2)OCCO3)c2ccccc2n1	-0.3	·	5.0	34.2*
O=C(Nc1cc(Br)c(O)c(Br)c1)c1cccc(NC(=O)c2ccco2)c1	-8.7	98.4*	-6.0	-4.5
CSc1nsc(SCC(=O)Nc2ccc3c(c2)OCCO3)n1	-3.2	98.4*	0.9	5.6
CSc1cccc(NC(=O)c2ccc(NC3=NC4CS(=O)(=O)CC4S3)cc2)c1 (centres undefined)	2.7	98.6*	-2.2	0.7
Cn1c2ccccc2c2cc(/C=N/NC(=O)c3cc(O)cc(O)c3)ccc21	-9.2	1.7	-1.1	-9.2
O=C(Nc1nnc(C2=COCCO2)o1)c1ccc(S(=O)(=O)N2CCOCC2)cc1	1.0	6.7	0.2	0.5
c1ccc(-c2cc3c(N4CCOCC4)ncnc3s2)cc1	3.1	97.2*	11.6	-5.9
CCc1ccc(C(=O)N/N=C/c2cccc3ccccc23)nc1	-9.4	-4.1	-1.9	-0.2
COc1cccc(N2CCN(Cc3ccco3)CC2)c1	1.3	86.8*	-2.3	2.7
CN(C)c1ccc(C2N(c3ccc(Cl)cc3)C(=O)C3CCCN32)cc1 (centres undefined)	4.9	64.1	-0.8	0.0
O=C(Nc1cccc(S(=O)(=O)NC2=NCCC2)c1)c1c(F)cccc1Cl	5.1	·	2.5	1.0
CCOC(=O)CSc1nc2c(c(=O)[nH]c(=O)n2C)n1CCc1ccccc1	-0.6	-10.2	-3.5	-70.1
O=C(O)CCc1ccc(-c2ccc(Br)cc2)o1	3.4	18.7	44.1*	2.4
CC1CN2C(c3ccc([N+](=O)[O-])cc3)=CSC2=N1 (centres undefined)	-1.6	31.2	2.9	4.8
Cc1nnc(N2C(=O)C(O)=C(C(=O)c3ccco3)C2c2ccc(F)cc2)s1 (centres undefined)	-1.5	70.9	4.0	-1.8
CCC[C@H]1[C@@H](NC(=O)C#Cc2ccccc2)CC[C@@]23CCCN2C(=O)CCC[C@@H]13	-1.4	·	-2.2	·
Cc1ccc(-c2csc(NC(=O)CN3C(=O)CCC3=O)n2)cc1	3.6	-5.2	54.7*	6.2
CC(C)(C)C(=O)Cn1ncc(Br)c(Br)c1=O	1.5	·	61.9*	·
Cc1ccccc1NC(=O)CSc1nc2ccccc2c(=O)n1C	-3.5	-8.0	-2.4	-1.2
O=C(c1cnn2c(C(F)(F)F)cc(-c3ccc4c(c3)OCO4)nc12)N1CCCC1	44.8*	-1.9	37.8	-1.2
O=C1CCCc2cc(S(=O)(=O)N3CCC(C(=O)NCc4ccccc4)CC3)ccc2N1	-2.5	-0.4	-1.1	0.0
CCCS(=O)(=O)N1CCC(C(=O)NCCN(CC)c2ccccc2)CC1	0.6	71.3	4.1	-3.0
COc1cc(/C=N/Nc2ccc(F)cc2F)cc(OC)c1O	10.4	99.2*	-4.6	0.3
O=S(=O)(Nc1nc(-c2sccc2Cl)cs1)c1cc(Cl)ccc1Cl	·	97.6*	·	8.4
CCOC(=O)c1c(NC(=O)COC(=O)CCOc2cc(C)ccc2C)sc(C(=O)N(C)C)c1C	4.5	·	-1.6	·
CC(C)Cc1nc2ccc(N)cc2[nH]1	4.1	99.6*	-6.8	6.7
